TDP1 cell CPT: DT40-hTDP1 cell growth loss with CPT. chicken DT40 Tdp1-/-;hTDP1 cells + 20 nM CPT, ATP luminescence, 48 h. Potency, µM (highest dose often 46.2 µM), most hits filed as inhibitors. hit rate 12% among 420,000. AID 686979; also: nearly all actives have a fitted effect of over 55% in size
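Cell growth measured by CellTiter-Glo luminescence after a minimum 48 h, 37 C compound exposure with 20 nM CPT in Tdp1-knockout DT40 cells stably expressing hTDP1, seeded 400/well; qHTS titration format.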
ClpP mod: qHTS Assay for Activators of ClpP; ATP-dependent Clp protease proteolytic subunit (Bacillus subtilis (strain 168)), P80244; purified B. subtilis ClpP, FRET peptide cleavage, 20 min; Potency, µM (titrated, usually from 57.5 µM); hit rate 1.9% among 340,000; AID 651965, 2013; active = well fitted falling curve with a large enough effect; inconclusive = small, poorly fitted or top-dose-only effect; inactive = no such curve, though single readings can be large or run the other way; also: the source files actives as falling curves though it sought activators and does not explain the sign; nearly all actives have a fitted effect of over 65% in size
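FRET quenching reversal measured ClpP activation: 10 microg/mL B. subtilis ClpP at pH 8 with the FRET-FV decapeptide, read at 430 nm after 320 nm excitation. The 20-min minus 0-min signal was scaled between DMSO/no-enzyme wells and ADEP (5.8 microM final).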
TDP1 inh: TDP1 (human) enzyme inhibition. recombinant TDP1, AlphaScreen DNA substrate cleavage. AID 485290. hit rate 0.28% among 350,000. Q9NUW8. Potency, µM (highest dose often 130 µM), usual class: inhibitors; also: nearly all actives have a fitted effect of over 40% in size
Target sequence (Q9NUW8 whole entry, looked up): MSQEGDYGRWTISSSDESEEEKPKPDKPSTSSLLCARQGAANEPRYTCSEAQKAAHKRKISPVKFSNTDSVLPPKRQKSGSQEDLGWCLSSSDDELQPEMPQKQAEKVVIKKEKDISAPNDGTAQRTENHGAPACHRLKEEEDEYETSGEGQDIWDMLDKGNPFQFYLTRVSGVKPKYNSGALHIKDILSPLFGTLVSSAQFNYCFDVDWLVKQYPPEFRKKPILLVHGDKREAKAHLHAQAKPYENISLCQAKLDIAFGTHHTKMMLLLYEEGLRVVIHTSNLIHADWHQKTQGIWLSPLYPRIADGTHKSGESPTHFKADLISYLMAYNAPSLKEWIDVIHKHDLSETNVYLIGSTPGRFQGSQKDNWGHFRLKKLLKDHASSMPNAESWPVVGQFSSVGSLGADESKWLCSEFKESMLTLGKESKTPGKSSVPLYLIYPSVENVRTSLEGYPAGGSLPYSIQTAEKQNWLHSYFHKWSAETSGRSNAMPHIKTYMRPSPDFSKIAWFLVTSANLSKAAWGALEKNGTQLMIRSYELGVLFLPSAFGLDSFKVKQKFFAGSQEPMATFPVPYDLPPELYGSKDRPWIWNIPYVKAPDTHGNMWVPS
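AlphaScreen read-out: signal falls as enzyme removes the 3' tyrosine-FITC from a 5'-biotinylated DNA oligo (15 nM, 5 min, RT). Enzyme was E. coli-made recombinant Tdp1 at 1 nM, exposed to compound for 15 min beforehand; beads 10 ug/ml, 10 min.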
DT40 TDP1 no CPT: qHTS for Inhibitors of human tyrosyl-DNA phosphodiesterase 1 (TDP1): qHTS in cells in absence of CPT. hit rate 15% among 420,000. Potency, µM (top dose mostly 46.2 µM), usual class: inhibitors. DT40 Tdp1-/- hTDP1 cells, no CPT, ATP luminescence, 48 h. AID 686978, 2013; also: nearly all actives have a fitted effect of over 55% in size
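Seeded 400 DT40-hTDP1 cells/well (vehicle DMSO, no 20 nM CPT); pinned compounds; ≥48 hr at 37 °C; CellTiter-Glo luminescence as viability measure.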
A number is an active result; – = inactive; ? = inconclusive; · = no result given; [ ] = dose if it differs, or a comment. Rows were chosen to be rich in hits. Some 17% of all compounds tested hit in one or more screens of this group. Unless noted, calls follow the shape of the dose curve; as a rule, active = well fitted curve in the direction sought with a large enough effect; inconclusive = small, poorly fitted or top-dose-only effect, or another doubt; inactive = no such curve, though single readings can be large; an effect the other way counts as inactive or inconclusive.

SMILES	TDP1 cell CPT	ClpP mod	TDP1 inh	DT40 TDP1 no CPT
O=C(COc1ccccc1)NCCSCc1ccccc1Cl	–	·	–	–
CC(C)C(N)c1csc(NC(=O)Nc2ccc(OC(F)(F)F)cc2)n1 (configuration not stated)	?	–	·	23.1µM
CC1CN(c2ccnc3cc(Cl)ccc23)CC(C)O1 (configuration not stated)	?	·	·	12µM
Cc1ccc(S(=O)(=O)N2CCN(c3nc(-c4cccs4)nc4ccccc34)CC2)cc1	?	–	–	11µM
CCOC(=O)/C(=C/c1ccco1)NC(=O)c1ccc(Br)o1	–	·	–	–
CC(C)CNC(=O)N1[C@H](c2cccs2)[C@@H](C)C(=O)[C@@H](C)[C@@H]1c1cccs1	18.4µM	–	–	?
CC(Sc1ccc(S(=O)(=O)N2CCN(C)CC2)cn1)C(=O)NC1(C#N)CCCCC1 (configuration not stated)	–	–	–	–
Cc1ccc(NC(=O)c2ccc(S(=O)(=O)NCc3cccnc3)cc2)c(C)c1	–	–	·	?
COc1ccc(C(=O)NC(C(=O)OCC(=O)Nc2sccc2C(N)=O)C(C)C)cc1 (configuration not stated)	?	–	–	23.1µM
Nc1nc(-c2ccco2)nn1S(=O)(=O)c1ccc(Cl)cc1	–	·	–	–
CC(=O)Oc1ccc2nonc2c1OC(C)=O	5.6µM	–	–	5.6µM
Cc1ccc(S(=O)(=O)NC(N)=NCCC[C@@H](N)C(=O)Nc2cc(C(F)(F)F)ccc2Cl)cc1	·	·	–	·
COc1ccc(-n2c(SCC(=O)N/N=C/c3ccccc3OCC(=O)O)nc3ccccc3c2=O)cc1	–	–	?	–
Cc1cccc(NC(=O)C(=O)NCC2CCCN2S(=O)(=O)c2cccs2)c1 (configuration not stated)	13µM	–	·	8.2µM
Cc1ccc(C(=O)NC(=S)/C=C2\N(C)c3ccccc3C2(C)C)cc1	8.2µM	–	–	3.7µM
CC(=C/c1ccccc1)/C=N/NC(=O)c1cnccn1	–	–	–	–
CC1CCN(Cc2nnnn2CCCC(=O)NCCc2cnn(C)c2)CC1	–	–	–	–
Cc1ccccc1CNC1CCCCC1	–	–	–	–
CNC(=S)N(Cc1ccc(OC)cc1)Cc1cc2cccc(C)c2[nH]c1=O	18µM	·	–	21µM
CC(C)Oc1ccc(CNC(=O)c2ccc(NC(=O)N3CC(C)Sc4ccccc43)cc2)cc1 (configuration not stated)	21µM	–	–	–
CNc1ccc(C=C2C=Cc3ccccc32)cc1	–	–	·	–
Cc1cccc(-c2cc(C(=O)Nc3c(C)n(C)n(-c4ccccc4)c3=O)c3ccccc3n2)c1	26µM	–	–	15µM
CN(C)c1ccc(/C=N/N=C(N)N)cc1[N+](=O)[O-]	?	·	–	13µM
COCCN(C(=O)Cc1ccc(OC)c(OC)c1)c1nc(-c2cc(OC)ccc2OC)cs1	18.4µM	–	·	?
COCCCn1c(SCC(=O)OC2CCCCC2)nnc1-c1ccco1	–	–	–	–
SMILES	TDP1 cell CPT	ClpP mod	TDP1 inh	DT40 TDP1 no CPT
CC(=O)N1CCc2cc(S(=O)(=O)NCCC(=O)NCCc3ccc(C)cc3)ccc21	29µM	–	–	16µM
CCn1c(-c2ccc(C)cc2)nn(CC(=O)NCCc2ccccc2)c1=S	2.9µM	–	–	2.9µM
CCC(C)N(C(=O)COC(=O)c1ccc(N)c([N+](=O)[O-])c1)C1CCS(=O)(=O)C1 (configuration not stated)	–	–	·	–
Cc1ccc(NC(=O)CCS(=O)(=O)c2cccc3nonc23)cc1	–	–	–	–
Cc1cccc(-c2noc(CN(C)C(=O)c3ccoc3C)n2)c1	–	·	–	?
CCCOc1cccc(C(=O)Nc2ccc(-c3nc4ccccc4s3)c(Cl)c2)c1	?	–	–	?
COc1ccc(-c2oc(=O)c3cc(OC)c(OC)cc3c2/C=C/c2ccc([N+](=O)[O-])cc2)cc1	?	–	–	?
COc1ccc(C2=C(C)C(=NCc3ccc(OC(C)C)cc3)NS2(=O)=O)cc1	?	–	–	?
CC(C)[C@H](NC(=O)OC(C)(C)C)[C@@H](O)CC(=O)OC(C)(C)C	·	·	–[21 µM]	·
COc1ccc(CNC(=O)c2ccc(-c3nc(CSc4ccc(C)cc4)c(C)o3)cc2)c(OC)c1	8.2µM	?	–	?

Screens as filed in PubChem.
